Data taken from PubChem BioAssay AID1159580 (chemical genetic matrix, 2015).
“And” between values parts separate entries of the source, which are not always exact repeats. Equal entries are not always repeated. The whole screen tested about 5,500 compounds, of which about 2,000 (36%) were called active. About 18% were inconclusive and are not listed. Rule as the data show it: active = normalized growth mostly below about 0.91 (no sharp cut-off); inconclusive = no clear call, values can overlap the other calls; inactive = mostly above about 0.92. The list shows a part of the results.

Assay: chemical genetic growth profiling, strain panel (AID 1159580);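 also: tested at 20 µM; growth read once vehicle control cultures reached saturation at 30 °C; 1 = growth at the plate median or of vehicle wells; lower values mean less growth of the strain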
Details: S. cerevisiae deletion strains, growth OD

Measured: normalized growth

CC(=O)OCC(=O)[C@@]1(O)[C@H](OC(C)=O)CC2C3CCC4=CC(=O)C=C[C@]4(C)[C@@]3(F)[C@@H](O)C[C@@]21C (some centres not stated)
inactive: locus YAL013W, strain DEP1, stronger effect = lower value 0.993 | locus YAL021C, strain ccr4, stronger effect = lower value 0.982 | locus YAL026C, strain drs2, stronger effect = lower value 0.959 | locus YAL030W, strain snc1, stronger effect = lower value 0.995 | locus YBL061C, strain skt5, stronger effect = lower value 1 | locus YBR009C, strain hhf1, stronger effect = lower value 0.923 | locus YBR021W, strain FUR4, stronger effect = lower value 0.986 | locus YBR023C, strain chs3, stronger effect = lower value 0.981 | locus YBR171W, strain sec66, stronger effect = lower value 0.985 | locus YBR229C, strain ROT2, stronger effect = lower value 0.951 | locus YBR231C, strain swc5, stronger effect = lower value 1.01 | locus YBR279W, strain paf1, stronger effect = lower value 0.987 | locus YCL011C, strain gbp2, stronger effect = lower value 0.947 | locus YCL016C, strain dcc1, stronger effect = lower value 0.965 | locus YCL029C, strain bik1, stronger effect = lower value 0.99 | locus YCL069W, strain vba3, stronger effect = lower value 0.983 | locus YCR088W, strain abp1, stronger effect = lower value 0.987 | locus YDL005C, strain med2, stronger effect = lower value 0.993 | locus YDL035C, strain GPR1, stronger effect = lower value 0.973 | locus YDL040C, strain nat1, stronger effect = lower value 1 | locus YDL074C, strain BRE1, stronger effect = lower value 0.947 | locus YDL101C, strain DUN1, stronger effect = lower value 0.98 | locus YDL134C, strain PPH21, stronger effect = lower value 0.994 | locus YDL185W, strain tfp1, stronger effect = lower value 0.99 | locus YDL192W, strain arf1, stronger effect = lower value 0.997 | locus YDR001C, strain nth1, stronger effect = lower value 0.959 | locus YDR069C, strain doa4, stronger effect = lower value 1.01 | locus YDR101C, strain arx1, stronger effect = lower value 1.01 | locus YDR137W, strain rgp1, stronger effect = lower value 0.98 | locus YDR159W, strain sac3, stronger effect = lower value 0.923 | locus YDR162C, strain NBP2, stronger effect = lower value 0.988 | locus YDR195W, strain ref2 1.03 | locus YDR297W, strain sur2, stronger effect = lower value 0.987 | locus YDR318W, strain mcm21, stronger effect = lower value 0.994 | locus YDR334W, strain swr1, stronger effect = lower value 0.982 | locus YDR335W, strain msn5, stronger effect = lower value 0.983 | locus YDR388W, stronger effect = lower value 1 | locus YDR392W, strain spt3, stronger effect = lower value 0.913 | locus YDR502C, strain sam2, stronger effect = lower value 1 | locus YEL003W, strain gim4, stronger effect = lower value 0.992 | locus YEL037C, strain rad23, stronger effect = lower value 0.983 | locus YEL061C, strain CIN8 (second series), stronger effect = lower value 0.973 | locus YEL061C, strain CIN8, stronger effect = lower value 0.991 | locus YER015W, strain faa2, stronger effect = lower value 1 | locus YER016W, strain bim1, stronger effect = lower value 0.961 | locus YER110C, stronger effect = lower value 0.974 | locus YER111C, strain swi4, stronger effect = lower value 0.976 | locus YER155C, strain BEM2 (second series), stronger effect = lower value 1.04 | locus YER155C, strain BEM2, stronger effect = lower value 0.998 | locus YER167W, strain BCK2, stronger effect = lower value 0.991 | locus YFR010W, strain ubp6, stronger effect = lower value 0.983 | locus YGL078C, strain dbp3, stronger effect = lower value 0.995 | locus YGL086W, strain mad1, stronger effect = lower value 0.99 | locus YGL167C, strain pmr1, stronger effect = lower value 0.998 | locus YGL173C, strain kem1, stronger effect = lower value 1.01 | locus YGL227W, strain vid30, stronger effect = lower value 0.979 | locus YGL240W, strain doc1, stronger effect = lower value 1.02 | locus YGL248W, strain PDE1, stronger effect = lower value 0.975 | locus YGL253W, strain hxk2, stronger effect = lower value 0.964 | locus YGR135W, strain pre9, stronger effect = lower value 0.997 | locus YGR252W, strain gcn5, stronger effect = lower value 0.967 | locus YHR013C, strain ard1, stronger effect = lower value 0.948 | locus YHR027C, strain rpn1, stronger effect = lower value 0.966 | locus YHR030C, strain SLT2, stronger effect = lower value 0.995 and 0.971 | locus YHR079C, strain IRE1 (second series), stronger effect = lower value 1.01 | locus YHR079C, strain IRE1, stronger effect = lower value 0.964 | locus YHR094C, strain hxt1, stronger effect = lower value 1.01 | locus YHR129C, strain ARP1, stronger effect = lower value 0.977 | locus YHR142W, strain chs7, stronger effect = lower value 0.957 | locus YHR200W, strain rpn10, stronger effect = lower value 0.997 | locus YIL066C, strain RNR3, stronger effect = lower value 0.981 | locus YIL073C, strain SPO22, stronger effect = lower value 1.02 | locus YIL125W, strain kgd1, stronger effect = lower value 0.996 | locus YIR030C, strain dcg1, stronger effect = lower value 0.989 | locus YJL092W, strain hpr5, stronger effect = lower value 0.991 | locus YJL095W, strain BCK1 (second series), stronger effect = lower value 0.986 | locus YJL095W, strain BCK1, stronger effect = lower value 0.945 and 0.981 | locus YJL115W, strain asf1, stronger effect = lower value 0.972 | locus YJL129C, strain trk1, stronger effect = lower value 0.988 | locus YJL134W, strain LCB3, stronger effect = lower value 0.993 | locus YJL154C, strain vps35, stronger effect = lower value 0.986 | locus YJL164C, strain tpk1, stronger effect = lower value 0.974 | locus YJL166W, strain qcr8, stronger effect = lower value 1.04 | locus YJL168C, strain set2, stronger effect = lower value 0.999 | locus YJL187C, strain SWE1 (second series), stronger effect = lower value 0.975 | locus YJL187C, strain SWE1, stronger effect = lower value 0.984 | locus YJR043C, strain POL32, stronger effect = lower value 0.992
